In the library only some 19% were active in any assay of this set; here they are far more common.
HT1080 IDH1KD tx – qHTS for induction of synthetic lethality in tumor cells producing 2HG: qHTS for the HT-1080-IDH1KD cell line. Potency, µM (highest dose often 46.1 µM), for the others: at the highest dose activity, negative = toxicity, usual class: cytotoxic. hit rate 2% among 360,000. HT-1080 IDH1 knockdown viability, ATP luminescence, 48 h;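 also: potency is read from the fitted curve at half-maximal effect; 0% = DMSO wells and -100% = cell-free medium wells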
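Viability of IDH1-knockdown HT-1080 fibrosarcoma cells was assessed by CellTiter-Glo after 48 h at 37 °C with titrated compound; concentration-effect curves were classified by fit quality and response size.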
IL-1B inflam inh – qHTS for Inhibitors of Inflammasome Signaling: IL-1-beta AlphaLISA Primary Screen; THP-1 LPS/ATP IL-1B secretion, AlphaLISA, 16 h; active compounds read low; activity change, % at 57.5 µM; hit rate 4.7% among 360,000; in the data active = activity change below about -50%; inconclusive = mostly about -30% to -49%
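Secreted IL-1B measured by AlphaLISA bead assay after 16 h compound exposure of THP-1 cells; compounds (final up to 57.5 uM) added 1 h before LPS (250 ng/mL) and ATP (1.25 mM) stimulation; lower signal means less secretion.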
HT1080NT lethal – qHTS for induction of synthetic lethality in tumor cells producing 2HG: qHTS for the HT-1080-NT fibrosarcoma cell line | HT-1080-NT fibrosarcoma viability, CellTiter-Glo ATP luminescence, 48 h | Potency, µM (highest dose often 46.1 µM), for the others: at the highest dose activity, negative = less viability, actives largely listed as cytotoxic | hit rate 1.6% among 360,000;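 also: NT is the 2HG producing partner of a matched IDH1 knockdown line; potency is read from the fitted curve at half-maximal effect; 0% = DMSO-treated cells and -100% = media-only wells without cells; nearly all actives have a fitted effect of over 55% in size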
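HT-1080-NT fibrosarcoma cells (2HG-overproducing), 750 cells/well in RPMI with 5% FBS, dosed after 2 h and incubated 48 h at 37C. CellTiter-Glo luminescence normalized to DMSO and no-cell wells; concentration-response curves fitted and classed.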
ELG1 DNA repair – qHTS screen for small molecules that inhibit ELG1-dependent DNA repair in human embryonic kidney (HEK293T) cells expressing luciferase-tagged ELG1 | HEK293T ELG1-luciferase reporter, luminescence, 16 h; DNA damage induced by 5-fluorouridine | Potency, µM (doses to about 46.1 µM), without a hit: at the highest dose activity change, negative = inhibition, actives largely listed as inhibitors | hit rate 2.3% among 330,000; also: potency is read from the fitted curve at half-maximal effect; nearly all actives have a fitted effect of over 55% in size
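In this reporter screen, reduction of luminescence relative to DMSO vehicle indicated activity. Compounds and 5-fluorouridine were added together to 2,000 cells per well, incubated for 16 hr at 37 °C, then developed with ONE-Glo.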
DT40 TDP1 no CPT – qHTS for Inhibitors of human tyrosyl-DNA phosphodiesterase 1 (TDP1): qHTS in cells in absence of CPT. DT40 Tdp1-/- hTDP1 cells, no CPT, ATP luminescence, 48 h. Potency, µM (highest dose often 46.2 µM), inactives show at the top dose activity change, negative = growth inhibition, actives largely listed as inhibitors. hit rate 15% among 420,000. AID 686978, 2013; also: potency is read from the fitted curve at half-maximal effect; nearly all actives have a fitted effect of over 55% in size
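Compound effects on proliferation are scored in DT40 Tdp1-/-;hTDP1 cells in the absence of CPT. ATP levels (CellTiter-Glo luminescence) are recorded after a ≥48 hr, 37 °C incubation.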
TDP1 cell CPT – qHTS for Inhibitors of human tyrosyl-DNA phosphodiesterase 1 (TDP1): qHTS in cells in presence of CPT; chicken DT40 Tdp1-/-;hTDP1 cells + 20 nM CPT, ATP luminescence, 48 h; Potency, µM (top dose mostly 46.2 µM), without a hit: at the highest dose activity change, negative = growth inhibition, actives largely listed as inhibitors; hit rate 12% among 420,000; AID 686979, 2013; also: potency is read from the fitted curve at half-maximal effect; nearly all actives have a fitted effect of over 55% in size
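Chicken DT40 Tdp1-/- cells stably complemented with human TDP1 were seeded at 400 cells/well in medium containing 20 nM camptothecin, exposed to pin-transferred compounds, and grown at 37 °C for at least 48 hr. Viability was read as ATP luminescence.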
An asterisk follows results filed as active. Unless noted, calls follow the shape of the dose curve; as a rule, active = well fitted curve in the direction sought with a large enough effect; inconclusive = small, poorly fitted or top-dose-only effect, or another doubt; inactive = no such curve, though single readings can be large; an effect the other way counts as inactive or inconclusive. Unless noted, % is scaled to controls: 0 for no effect and ±100 for the full control effect.

How did COc1cc2c[n+](C)c3c4ccccc4ccc3c2cc1OC do in these assays?
HT1080 IDH1KD tx: 16µM*; IL-1B inflam inh: -112*; HT1080NT lethal: inconclusive; DT40 TDP1 no CPT: 1.5µM*; TDP1 cell CPT: 1µM*

Results for Cc1cc(NC(=O)c2cc(-c3ccc(C)c(C)c3)nc3ccccc23)no1 ?
HT1080 IDH1KD tx: -22%; IL-1B inflam inh: 15; HT1080NT lethal: 3%; ELG1 DNA repair: inconclusive; DT40 TDP1 no CPT: 10µM*; TDP1 cell CPT: 12µM*

Results for CCCC(=O)NC(c1ccc(Cl)cc1Cl)c1ccc2cccnc2c1O (stereo unspecified) ?
HT1080 IDH1KD tx: 8.2µM*; IL-1B inflam inh: 124; HT1080NT lethal: inconclusive; ELG1 DNA repair: inconclusive; DT40 TDP1 no CPT: 4.6µM*; TDP1 cell CPT: 4.1µM*

How did CCC(CO)Oc1cc(NCc2ccc(Cl)cc2Cl)c2ncn(C(C)C)c2c1 (stereo unspecified) do in these assays?
HT1080 IDH1KD tx: inconclusive; IL-1B inflam inh: 78; HT1080NT lethal: inconclusive; ELG1 DNA repair: -28%; DT40 TDP1 no CPT: inconclusive; TDP1 cell CPT: inconclusive

How did COc1ccc(Nc2cc(C)c3cc(NC(=O)c4cc(OC)cc(OC)c4)ccc3n2)cc1 do in these assays?
DT40 TDP1 no CPT: 7.3µM*; TDP1 cell CPT: 9.2µM*

What do the screens show for `Cn1c(=O)c2c(ncn2CC(=O)N/N=C/C(Br)=C/c2ccccc2)n(C)c1=O`?
HT1080 IDH1KD tx: -2%; IL-1B inflam inh: -19; HT1080NT lethal: -1%; ELG1 DNA repair: 6%; DT40 TDP1 no CPT: 3.7µM*; TDP1 cell CPT: 2.3µM*

Results for Cc1cc(=O)c2c(=O)[nH][nH]c2[nH]1 ?
HT1080 IDH1KD tx: 6%; IL-1B inflam inh: -2; HT1080NT lethal: -1%; DT40 TDP1 no CPT: -19%; TDP1 cell CPT: 17%

How did O=C(c1ccc(Cl)c(S(=O)(=O)N2CCCCC2)c1)N1CCCCC1 do in these assays?
HT1080 IDH1KD tx: 0%; IL-1B inflam inh: 36; HT1080NT lethal: -5%; ELG1 DNA repair: -9%; DT40 TDP1 no CPT: -26%; TDP1 cell CPT: inconclusive

How did O=C(Nc1cc2c(oc1=O)CCCC2=O)c1ccc(Cl)cc1 do in these assays?
HT1080 IDH1KD tx: 5%; IL-1B inflam inh: -2; HT1080NT lethal: 5%; ELG1 DNA repair: inconclusive; DT40 TDP1 no CPT: 10%; TDP1 cell CPT: -20%

What do the screens show for `Cc1cccc(S(=O)(=O)N(C)C[C@@H]2OCc3cnnn3CCCC(=O)N([C@@H](C)CO)C[C@@H]2C)c1`?
HT1080 IDH1KD tx: 1%; IL-1B inflam inh: 4; HT1080NT lethal: 11%; DT40 TDP1 no CPT: 12%; TDP1 cell CPT: 0%

Results for Cc1ccc(Oc2ccc(NC(=O)C3=CC=CN4CCS(=O)(=O)N=C34)cc2)cc1 ?
HT1080 IDH1KD tx: -4%; IL-1B inflam inh: 10; HT1080NT lethal: -8%; ELG1 DNA repair: 17%; DT40 TDP1 no CPT: inconclusive; TDP1 cell CPT: inconclusive

What do the screens show for `CCCCNc1c(-c2ccc(-c3ccc(C(C)=O)cc3)c(OC)c2)nc2cc(C)ccn12`?
HT1080 IDH1KD tx: inconclusive; IL-1B inflam inh: -51*; HT1080NT lethal: inconclusive; ELG1 DNA repair: inconclusive; DT40 TDP1 no CPT: 10µM*; TDP1 cell CPT: 18µM*

What do the screens show for `COc1ccccc1N=c1oc2c(OC)cccc2cc1C(=O)NCc1ccco1`?
HT1080 IDH1KD tx: -1%; IL-1B inflam inh: 18; HT1080NT lethal: -12%; ELG1 DNA repair: 12%; DT40 TDP1 no CPT: inconclusive; TDP1 cell CPT: inconclusive

How did COc1ccccc1-c1cc(C(F)(F)F)nc(S(=O)(=O)CCCC(=O)Nc2ccccc2F)n1 do in these assays?
DT40 TDP1 no CPT: 2.6µM*; TDP1 cell CPT: 2.6µM*

How did O=C(CSc1c2c(nc3ccccc13)CCC2)N1CCCC1 do in these assays?
HT1080 IDH1KD tx: -5%; IL-1B inflam inh: -8; HT1080NT lethal: -6%; ELG1 DNA repair: 7%; DT40 TDP1 no CPT: 6%; TDP1 cell CPT: 2%

Screening results (PubChem BioAssay)
